A number with no mark means an inactive call. The rule behind the calls is not given here. Where a SMILES comes first, the peptide text is derived from it. The star is where a group is joined. Boc = CC(C)(C)OC(=O)*
target: Pantothenate synthetase (Mycobacterium tuberculosis (strain ATCC 25618 / H37Rv)) (UniProt P9WIL5); experiment: Recombinant Mtb pantothenate synthetase (PanC) inhibitors, coupled enzyme, confirmatory (AID 375); conditions: coupled enzyme assay; at 10 µM, hits give high values;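 note: 0% = full reaction with vehicle and 100% = no enzyme background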
Sequence (P9WIL5 whole entry, looked up): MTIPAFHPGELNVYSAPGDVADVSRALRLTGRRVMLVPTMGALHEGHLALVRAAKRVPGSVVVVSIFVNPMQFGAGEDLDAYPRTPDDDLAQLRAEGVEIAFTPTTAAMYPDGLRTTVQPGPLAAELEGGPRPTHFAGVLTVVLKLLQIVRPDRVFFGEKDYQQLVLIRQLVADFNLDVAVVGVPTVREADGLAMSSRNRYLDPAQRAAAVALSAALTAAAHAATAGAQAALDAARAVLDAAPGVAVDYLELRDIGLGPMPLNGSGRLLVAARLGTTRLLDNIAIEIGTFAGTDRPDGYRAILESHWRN

SMILES | inhibition [%]
CC(=O)NCc1nc2ccccc2n1C(C)C | 0
O=C(NCCC1=CCCCC1)C1CCN(S(=O)(=O)c2cccc3cccnc23)CC1 | 19
CC(C)CC(NC(=O)OC(C)(C)C)C(=O)NC(C(=O)NC(C)C(N)=O)C(C)C (stereo not drawn) (Boc-Leu-Val-Ala-NH2; configuration not given here) | 16
Cc1cccc(OCC(=O)N2CCC(c3ccccc3)C2)c1 (configuration not stated) | 3
COc1cccc(Cn2c(OCC3CCCO3)nc3c2c(=O)n(C)c(=O)n3C)c1 (configuration not stated) | 3
CC(=O)Nc1cccc(NC(=O)CSc2nnnn2C(C)C)c1 | 5
CCOCC(=O)Nc1sc2c(c1C(=O)OCC)CCCC2 | 0

— PubChem BioAssay
